Results on 44 compounds are retold here after the supplement of paper PMC4723716.

± gives the uncertainty stated by the source. Whole data set: some 9,900 compounds, median “viability index relative to DMSO control” near 1, cut for the lowest 2% near 0.85. The sample as a whole holds a higher share of the lowest values than the screen did.

The subject of the assay is Plasmodium falciparum NF54 stage V gametocytes. In words: viability index relative to DMSO control (fraction); higher = less gametocyte killing. Conditions: 2.5 µM, incubation time: 72 h. An outline of the steps: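 Viability index is the count of red-stained particles in a well divided by the plate mean of solvent-only wells. Particles of 20–70 µm2 were counted in one imaged field per well after one to two hours with 3 µl of 2.5 µM MitoTracker Red CMXRos and 0.13% saponin. Before staining, P. falciparum NF54 stage V gametocytes in serum-free medium (0.75% gametocytemia, 1.25% hematocrit, 10 µl, 1,536-well plates) were kept with compound at 2.5 µM for 72 hr at 37°C under low oxygen.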

Setting [1] is: library set: Broad Institute DOS.
Where [2] appears, read: library set: Broad Institute Blood Stage.

`CCCN(C)C[C@H]1Oc2cc(/C=C/c3ccccc3)ccc2S(=O)(=O)N([C@H](C)CO)C[C@H]1C`: the viability index under setting [1] came out at 1.05 ± 0.026. The same measure, in the same setting: the result for `O=C(Nc1cccc(F)c1)N1CCCCN2[C@H](CO)[C@@H](c3ccc(C#Cc4cccnc4)cc3)[C@@H]2C1` reads 1.07 ± 0.078; that for `CN(C)C(=O)C[C@@H]1C=C[C@H](NC(=O)c2ccc(F)cc2)[C@@H](CO)O1`, 1.11 ± 0.097. Same read-out and setting: for `O=C1CNC[C@@H]2[C@H](c3ccc(C#CC4CCCCC4)cc3)[C@@H](CO)N12` the value was 1.06 ± 0.067.

Under setting [1], `O=C(C[C@H]1CC[C@H]2[C@@H](COC[C@@H](O)CN2Cc2ccc(C(F)(F)F)cc2)O1)N1CCc2ccccc2C1` showed a viability index of 0.968 ± 0.024. With `C[C@@H]1CN([C@@H](C)CO)C(=O)c2ccccc2-c2ccccc2CO[C@@H]1CN(C)C(=O)Nc1cccc(Cl)c1Cl`, the viability index under setting [1] was 0.946 ± 0.053. Take `O=C(Cc1ccccc1)N1CC(=O)N2[C@H](CO)[C@H](c3ccc(C#CCc4ccccc4)cc3)[C@H]2C1`: the viability index under setting [2] turned out to be 0.699 ± 0.1. With `CN1CCN(C(=O)C[C@H]2CC[C@@H]3[C@H](COC[C@@H](O)CN3C(=O)Nc3ccc4c(c3)OCO4)O2)CC1`, the viability index under setting [1] turned out to be 1.05 ± 0.017. On the same count and under the same terms, for `COCC(=O)N1[C@H](CO)[C@@H](c2ccccc2)C12CN(Cc1cc(F)ccc1F)C2` the value was 1.07 ± 0.023; for `CCS(=O)(=O)N(C)C[C@@H]1N[C@H](CO)[C@@H]1c1ccc(-c2ccccc2F)cc1`, 1.05 ± 0.031. The same measure, in the same setting: for `COc1ccc(cc1)S(=O)(=O)N1C[C@@]2(C1)CN([C@H](CO)c1c2c2ccc(OC)cc2n1C)C(=O)CN(C)C` the value was 0.841 ± 0.028. For `CN(C[C@H]1[C@@H](c2ccc(C3=CCCC3)cc2)[C@@H](CO)N1CCC(F)(F)F)S(C)(=O)=O`, the viability index under setting [1] amounted to 1.02 ± 0.046. On the same count and under the same terms, for `Cc1noc(C)c1S(=O)(=O)N(C)C[C@@H]1Oc2c(NC(=O)c3ccc(-c4nccs4)cc3)cccc2C(=O)N([C@@H](C)CO)C[C@H]1C` the value was 0.828 ± 0.018; for `COc1ccc2c3c([C@H](CO)N(C[C@]33CN(C3)C(=O)c3cccc(F)c3)C(=O)c3cccc(F)c3)n(C)c2c1`, 1.04 ± 0.047. Under setting [1], `COc1ccc2c3c([C@@H](CO)N(C[C@]33CN(C3)C(=O)c3ccccc3F)C(=O)Nc3ccccc3F)n(C)c2c1` showed a viability index of 0.97 ± 0.053. In turn, `COc1ccc(S(=O)(=O)Nc2ccc3c(c2)C(=O)N([C@@H](C)CO)C[C@@H](C)[C@@H](CN(C)S(=O)(=O)c2ccc(Cl)cc2)OCCCC[C@@H](C)O3)cc1` displayed a viability index under setting [1] of 0.77 ± 0.046. Under setting [1], `O=C(C1CCCCC1)N1C[C@@H]2N[C@H](C1)[C@H]2c1ccc(-c2ccccc2F)cc1` displayed a viability index of 1.08 ± 0.092. Consider `Fc1cccc(-c2ccc([C@H]3[C@H]4CNC[C@@H]3N4CC3CCOCC3)cc2)c1`, for which, under setting [1], the viability index was 1.02 ± 0.0019. As for `O=C(c1cnccn1)N1CC(=O)N2[C@@H](CO)[C@@H](c3ccc(-c4cccc(F)c4)cc3)[C@@H]2C1`, the viability index under setting [1] stood at 1.02 ± 0.058. Turning to `O=C(C[C@H]1CC[C@@H]2[C@H](COC[C@@H](O)CN2CCc2ccccc2)O1)NCCCN1CCOCC1`, the viability index under setting [1] amounted to 1.07 ± 0.054. Under setting [2], `CC(C)NC(=O)N1[C@H](C#N)[C@H](c2ccc(C#CC3CCCCC3)cc2)[C@@H]1CO` displayed a viability index of 0.822 ± 0.041. `COc1ccc([C@H]2C/C=C/C[C@H](C)Oc3ccccc3C(=O)N(C)[C@@H](Cc3ccccc3)C(=O)N2)c(OC)c1.COc1ccc([C@H]2C/C=C\C[C@H](C)Oc3ccccc3C(=O)N(C)[C@@H](Cc3ccccc3)C(=O)N2)c(OC)c1`: under setting [1], the viability index came to 0.861 ± 0.046. Regarding `COCC(=O)Nc1ccc2c(c1)C(=O)N(C)[C@H]1CC[C@@H](CC(=O)NC3Cc4ccccc4C3)O[C@@H]1CO2`, under setting [1], the viability index worked out at 1.16 ± 0.13. On to `COCC#Cc1ccc([C@@H]2[C@@H](CO)N3CCCCN(Cc4cccnc4)C[C@@H]23)cc1`, for which the viability index under setting [1] came out at 1.06 ± 0.14.

Under setting [1], `COc1ccc(S(=O)(=O)N(C)C[C@@H]2OCCCC[C@H](C)Oc3ccc(NC(=O)Cc4ccccc4)cc3C(=O)N([C@@H](C)CO)C[C@H]2C)cc1` gave a viability index of 0.911 ± 0.17. `CO[C@H]1CC[C@@H]2CCOc3c(C#N)cccc3C(=O)N(C)C[C@@H](OC)[C@@H](C)C(=O)N(C)C[C@@H]1O2` displayed a viability index under setting [1] of 1 ± 0.023. Consider `COCC(=O)Nc1ccc2c(c1)C(=O)N(C)C[C@@H](OC)[C@H](C)CN(CCc1ccccc1)[C@H](C)CO2`, for which the viability index under setting [1] is 1.05 ± 0.042. In turn, `COc1cccc(C#Cc2ccc([C@@H]3[C@H](C#N)N(C(=O)c4ccccn4)[C@H]3CO)cc2)c1` returned a viability index under setting [1] of 0.929 ± 0.051. Consider `Cc1noc(C)c1S(=O)(=O)N(C)C[C@H]1OCc2cn(nn2)CCCC(=O)N([C@H](C)CO)C[C@@H]1C`, for which, under setting [1], the viability index came to 0.952 ± 0.014. For the compound `O=C(c1ccccc1F)N1CC(=O)N2[C@H](C1)[C@@H](c1ccc(-c3cccnc3)cc1)[C@@H]2CO`, the viability index under setting [2] is 0.866 ± 0.049. On to `C[C@@H]1CN([C@H](C)CO)C(=O)CCCn2nncc2CO[C@@H]1CN(C)S(=O)(=O)c1ccc2c(c1)OCCCO2`, for which, under setting [1], the viability index stood at 1.025 ± 0.0016. For `O=C(Nc1cc(F)ccc1F)N1CCCCN2[C@@H](CO)[C@@H](c3ccc(C4=CCCCC4)cc3)[C@@H]2C1`, the viability index under setting [1] was found to be 0.818 ± 0.063. `Fc1cccc(-c2ccc([C@@H]3[C@@H]4CN(Cc5cncnc5)C[C@H]3N4)cc2)c1` yielded a viability index under setting [1] of 1.04 ± 0.06. Under setting [1], `N#Cc1cccc(-c2ccc3c(c2)[C@H]2[C@H](CCN2S(=O)(=O)c2ccc(F)cc2)[C@@H](CO)N3)c1` registered a viability index of 0.949 ± 0.023. The same measure, in the same setting: for `O=C(Nc1ccccc1)N1CC(=O)N2[C@H](CO)[C@@H](c3ccc(C#CC4CCCCC4)cc3)[C@@H]2C1` the value was 1.04 ± 0.086. For `OC[C@H]1CC[C@@H]2O[C@H](CCc3ccc(C#CCc4ccccc4)cc3)[C@H](n3cc(-c4ccccc4)nn3)C[C@@H]2O1`, under setting [2], the viability index was 0.781 ± 0.043.

As for `N#C[C@H]1[C@@H](c2ccccc2C2=CCCC2)[C@H](CO)N1C(=O)Cc1ccncc1`, under setting [1], the viability index was 1.07 ± 0.13. On to `O=C(C[C@@H]1C=C[C@H](NC(=O)Nc2ccccc2F)[C@@H](CO)O1)NCc1ccc(-c2ccccc2)cc1`, for which, under setting [1], the viability index came to 1.11 ± 0.14. Under setting [1], `COc1ccc2c3c([nH]c2c1)[C@@H](CO)N(Cc1nccs1)C[C@]31CN(Cc2ccncc2)C1` gave a viability index of 1.02 ± 0.079. Turning to `C[C@H]1CN([C@@H](C)CO)S(=O)(=O)c2ccc(C#Cc3cccc(F)c3)cc2O[C@@H]1CN(C)S(=O)(=O)c1cn(C)cn1`, under setting [1], the viability index is 0.985 ± 0.049. `COc1ccccc1C#Cc1ccc([C@@H]2[C@H](C#N)N(C(=O)C3CCC3)[C@H]2CO)cc1`: under setting [1], the viability index is 1.03 ± 0.09. `CN(C)C(=O)c1cccc(-c2ccc3c(c2)[C@@H]2[C@@H](CCN2C(=O)Cc2ccccc2)[C@H](CO)N3)c1` registered a viability index under setting [1] of 0.991 ± 0.022. `CCCC(=O)N1C[C@@]2(C1)CN([C@H](CO)c1[nH]c3cc(OC)ccc3c21)S(=O)(=O)c1ccc(C)cc1`: the viability index under setting [1] is 0.946 ± 0.074. Same read-out and setting: the result for `O=C(CC1CC1)N1CC(=O)N2[C@H](C1)[C@H](c1ccc(C#Cc3cccc(F)c3)cc1)[C@@H]2CO` reads 0.974 ± 0.063.
